Bioassay records: PubChem BioAssay, National Center for Advancing Translational Sciences (NCATS)
An excerpt weighted towards active compounds, which were near 6.1% of everything screened.
D1 ag: agonists of human D1 dopamine receptor | activation, % at 2 µM | actives 1% (n = 360,000) | HEK293 T-REx D1 cells, calcium flux, agonist mode; in the data active = activation above about 30%
Target sequence (P21728 whole entry, looked up): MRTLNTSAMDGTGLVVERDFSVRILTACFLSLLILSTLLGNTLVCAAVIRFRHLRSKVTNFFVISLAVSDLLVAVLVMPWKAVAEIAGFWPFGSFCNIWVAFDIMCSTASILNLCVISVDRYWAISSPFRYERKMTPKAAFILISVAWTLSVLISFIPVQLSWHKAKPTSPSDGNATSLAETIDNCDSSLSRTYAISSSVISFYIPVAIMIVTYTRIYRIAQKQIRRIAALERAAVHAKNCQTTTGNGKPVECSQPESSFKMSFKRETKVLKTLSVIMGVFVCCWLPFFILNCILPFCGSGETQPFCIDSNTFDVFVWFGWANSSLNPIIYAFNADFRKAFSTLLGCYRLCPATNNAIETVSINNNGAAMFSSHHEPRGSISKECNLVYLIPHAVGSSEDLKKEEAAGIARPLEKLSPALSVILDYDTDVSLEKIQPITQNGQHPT
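Agonism was scored from calcium flux recorded over 180 s (1 read/s) after pintool compound addition, following a 10-cycle baseline. Cells were inducible force-coupled HEK293 TREx D1, plated overnight at 30 C and loaded with no-wash calcium dye.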
D1 potentiator: human D1 dopamine receptor positive modulation; P21728; HEK293 TREx D1 cells, calcium flux, dopamine EC20 potentiation; potentiation, % at 10 µM; actives 0.036% (n = 360,000); in the data active = potentiation above about 30%
D1 antagonist: blocks dopamine activation of the human D1 receptor | activity change, negative = inhibition, % at 10 µM | HEK293 TREx D1 cells, calcium flux, dopamine EC80; hits give low values | actives 3.2% (n = 360,000) | P21728; in the data active = activity change below about -30%
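HEK293 T-REx cells expressing inducible, force-coupled D1 receptor; no-wash Ca dye, 30–90 min RT. Cmpd → 180 s read at 1 Hz → EC80 DA → 180 s read.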
DRD3 agonist: D3 dopamine receptor (human) agonism; D3R DiscoveRx beta-arrestin cells, luminescence, 90 min; P35462; actives 0.58% (n = 410,000); max activation, %; in the data active = max activation above about 30%
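Agonist-mode cell screen: cells plated at 1500/well and incubated overnight at 37 °C, then exposed to library compounds for 90 min at 37 °C. Detection reagent was added for 30–60 min at room temperature, and luminescence was read.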
D3 antag: antagonists of human D3 dopamine receptor | P35462 | actives 2.5% (n = 360,000) | D3R cells, DiscoveRx beta-arrestin luminescence, antagonist mode; hits give low values | max response, negative = inhibition, %; in the data active = max response below about -50%; inconclusive = no clear call, values can overlap the other calls
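Cells expressing the human receptor were seeded at 1500 cells/well, incubated overnight at 37 degrees C in 5% CO2, then exposed to library compounds with dopamine controls for 90 minutes at 37 degrees C before luminescent detection.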
Numbers stand for hits; n = inactive; u = inconclusive; x = no result shown.

SMILES	D1 ag	D1 potentiator	D1 antagonist	DRD3 agonist	D3 antag
NS(=O)(=O)c1ccc(NC(=S)NCc2ccc(F)cc2)cc1	n	n	n	n	n
Cc1ccc(SCC(=O)Nc2ccc(S(=O)(=O)Nc3ncccn3)cc2)cc1	n	n	n	n	n
CC(=O)N1Cc2cc(C(=O)NCC(F)(F)F)nc(-c3cccc(-c4cc5ccccc5o4)c3)c2[C@@H]1CCO	x	x	x	55	n
CN(C)c1ccc(C(C(=O)NCC2CCCO2)N(C(=O)c2snc(C(N)=O)c2N)c2ccccc2)cc1 (centres undefined)	n	n	n	n	n
CN1OC[C@@H]2CN3C(=O)N(c4ccccc4)c4ccccc4[C@@H]3C[C@@H]21	x	x	x	n	n
COc1cccc2c1cc1c(=O)n(CC(=O)N3CCN(c4ccccc4F)CC3)nc(C)n12	n	n	n	n	x
COc1cc(C2C(C#N)=C(N)Oc3cc(N(C)C)ccc32)cc2c1OCO2 (centres undefined)	45	n	n	n	n
Cc1ccn2c(NC(C)(C)C)c(-c3cccs3)nc2c1	n	n	n	n	n
Cc1ccc(-c2cc(C(F)F)n3ncc(C(=O)N4CCN(c5ccccn5)CC4)c3n2)cc1	n	n	n	n	n
Cc1ccccc1-c1cccc([C@@H]2C[C@H]3[C@H](CON3C)CN2S(=O)(=O)c2ccccc2C)c1	x	x	x	n	n
N/C(=N\OC(=O)c1cc(Br)ccc1Cl)c1cccnc1	n	n	n	n	n
CCOc1ccccc1C(=O)N/N=C/c1coc2ccc(C)cc2c1=O	n	n	n	n	n
Cc1ccc(C(=O)N2CCN(CCNC(=O)C(=O)Nc3ccc(Cl)cc3)CC2)cc1	n	n	n	n	-61
COc1cccc(/C=N/NC(=O)c2ccc(N(C)S(=O)(=O)c3ccccc3)cc2)c1OC	n	n	-36.3	n	n
C/C=C/c1cc(CN2CCN(c3ccccc3)CC2)c(O)c(OC)c1	n	n	n	n	-98.1
O=S1(=O)c2ccccc2N(Cc2cccc(Cl)c2)c2ccccc21	n	n	n	n	x
O=C(Nc1cccc(C(=O)N2CCN(Cc3ccccc3)CC2)c1)c1ccccc1	n	n	-39	n	n
COc1ccccc1CN1CCNC(=O)C1=O	n	n	n	n	x
Cc1cccc(NC(=O)CSc2nc3ccccc3nc2N2CC(C)OC(C)C2)c1 (centres undefined)	n	n	n	n	n
O=C(CSC(=S)N1CCSCC1)c1ccc(Cl)cc1	n	n	-45.6	n	n
CC(=O)Nc1ccc(C(=O)Nc2ccc3c(c2)N(C2CCCC2)C(=O)c2ccccc2S3)cc1	n	n	n	n	x
COc1cccc(/C=C/c2nc(C#N)c(NC3CCCCC3)o2)c1	n	n	n	n	x
Cc1ccc(-c2nnc(SCC(=O)NNC(=O)COc3cccc4ccccc34)n2C)cc1	n	n	n	x	x
O=C(NNC(=S)NC(=O)c1sc2ccccc2c1Cl)c1ccc(Cl)cc1	141.5	n	-38.4	n	n
O=C(NC12CC3CC(CC(C3)C1)C2)c1ccc([N+](=O)[O-])o1	n	n	-48.2	n	n
SMILES	D1 ag	D1 potentiator	D1 antagonist	DRD3 agonist	D3 antag
Oc1ccccc1/C=N/NC(=S)NC1CC2CC1C1C=CCC21 (centres undefined)	n	n	n	n	n
COC(=O)c1sc(-c2ccc(C(C)(C)C)cc2)cc1NC(=O)COCC(=O)O	58	n	-39	n	n
CCOC(=O)CN(C(=O)COc1nc(-c2ccccc2)cc(C)c1C#N)c1ccccc1C	n	n	n	n	n
Cc1ccccc1C(=O)NC1CCN(Cc2ccccc2)CC1	n	n	-32.5	n	n
O=C(NCc1ccccn1)c1cc2cc(Br)ccc2oc1=O	n	n	-68	n	n
CCN1CCCC1CNC(=O)CCNC(=O)c1cc(OC)c(OC)c(OC)c1 (centres undefined)	n	n	n	n	n
NC(=O)CSc1nnc(-c2ccco2)n1N	n	n	n	n	n
CCOc1ccc(CCNC(=O)c2ccc(Cl)c(S(=O)(=O)N3CCOCC3)c2)cc1OCC	n	n	n	n	n
Cc1c(NC(=O)CSc2nc(N)cc(N)n2)c(=O)n(-c2ccccc2)n1C	n	n	n	n	n
COc1cccc(CN2C(=O)C(C)N(C(=O)c3ccccc3)c3ccccc32)c1 (centres undefined)	n	n	n	n	n
COc1ccc(-n2nc(C(=O)N3CCCC(C)C3)c3c4ccccc4n(C)c3c2=O)cc1 (centres undefined)	n	n	n	n	x
CCCCCn1c(=O)[nH]c2cc(C(=O)N3CCN(c4cccc(OC)c4)CC3)ccc2c1=O	n	n	n	n	x
O=C(COC(=O)/C=C/c1cc(Br)ccc1F)Nc1ccc2[nH]c(=O)[nH]c2c1	n	n	n	88	n
O=C(CSc1nc2ccsc2c(=O)n1Cc1ccccc1F)NCc1ccccc1Cl	n	n	n	n	x
O=C(C1CCN(S(=O)(=O)c2ccccc2)CC1)N1CCc2ccccc21	332.6	n	n	n	n
CCN1CCN(C(=O)c2ccc3c(=O)n(Cc4ccccc4OC)c(=S)[nH]c3c2)CC1	n	n	n	n	-50
COc1ccc(OC)c(NC(=O)CCN2CCN(c3ccccc3F)CC2)c1	n	n	-38.2	64.2	n
COc1ccccc1N1CCN(CC(O)COc2c(OC)cccc2OC)CC1 (centres undefined)	n	n	n	n	-99
Cc1ccc(-c2csc(C(C)(O)c3ccc(F)c(F)c3)n2)cc1C (centres undefined)	x	x	x	n	-69
Nc1cc(Cl)nc(N/N=C/c2c(O)ccc3ccccc23)n1	n	n	n	n	-146
COc1ccccc1C(CCNCc1ccccc1)c1ccc(OC(C)C)cc1 (centres undefined)	n	n	n	n	n
Cc1ccccc1NC(=O)Cc1nc(COC(=O)c2ccc(NC(N)=O)cc2)cs1	x	x	x	n	n
OC1CCCN(CC(O)COc2ccc(-c3ccccc3)cc2)C1 (centres undefined)	30	n	n	n	n
COc1ccc(-c2noc(COc3ccc(C)cc3C)n2)cc1OC	n	n	n	n	x
Clc1ccc(-c2c(C3=NCCCN3)nnn2-c2ccc(Cl)cc2)cc1	n	n	-38.9	n	n
O=C(NC1CCCCC1)c1cc2cc(Br)ccc2o1	n	n	n	n	n
Cn1cccc1-c1cc(C(=O)N/N=C/c2ccc(F)cc2)[nH]n1	n	n	n	n	-82
Brc1cccc(OCCCNC2CCCC2)c1	n	n	n	n	-91.3
COc1cccc(C(=O)NCC(=O)N2CCC3(CC2)NCCc2[nH]cnc23)c1	n	n	n	n	n
CN(C(=S)Nc1ccc(Oc2ccccc2)cc1)C1CCCCC1	n	n	-33	n	u
